Rows were chosen to be rich in hits. Some 4.8% of all compounds tested hit in one or more screens of this group.
AI-2 QS modul: modulates the Vibrio harveyi AI-2 quorum sensing system. Vibrio harveyi JMH597 AI-2 luminescence/OD600 ratio, 9 h; hits give low values; strain lacks LuxN and CqsS sensors; 0 = neutral-control median. activity change, % at 7.5 µM. 0.4% of 300,000 active. AID 2094; in the data active = activity change below about -75%, passing the limit was not always enough;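 note: luminescence divided by OD600 gain over 9 h not by final OD600 alone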
ALR inh: blocks human ALR sulfhydryl oxidase activity. P55789. purified ALR, DTT oxidation, H2O2 HRP-luminol luminescence. inhibition, % (test concentration not listed). 3.8% of 290,000 active. AID 485317;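 active = mean replicate inhibition above about 79%, with every replicate also reaching it, limit read from the data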
Target sequence (P55789 whole entry, looked up): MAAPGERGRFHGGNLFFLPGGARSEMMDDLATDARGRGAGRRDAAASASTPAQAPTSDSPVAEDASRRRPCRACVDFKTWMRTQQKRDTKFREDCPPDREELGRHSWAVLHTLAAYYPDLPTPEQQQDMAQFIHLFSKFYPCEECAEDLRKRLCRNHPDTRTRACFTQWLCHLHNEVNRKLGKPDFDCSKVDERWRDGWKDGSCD
HIF act: HIF pathway transcriptional activation; 0.32% of 300,000 active; U2OS HRE-luciferase reporter, luminescence; normalized: DMSO 0%, desferrioxamine 100%; activation, % at 7.5 µM (by protocol);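 active = mean activation of at least 10% of the iron chelator positive control signal, with at least half of replicates also reaching 10%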
SUMO Mot1 rescue: blocks SUMOylation pathway, rescuing yeast Mot1-301 growth; growth rescue, % at 18.8 µM; 1% of 320,000 active; AID 2716; S. cerevisiae Mot1-301 growth rescue, ATP luminescence, 38.5C; percent above DMSO median, 100 means doubled;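 active = every valid replicate shows activation above 250% relative to neutral control wells; inactive = the rest, any valid replicate at or below 250%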;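 note: OY570 slx delta 5 strain wells were the positive control but not used for scaling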
Starred values were filed as active, the others as inactive; ? = inconclusive; · = no result given.

SMILES	AI-2 QS modul	ALR inh	HIF act	SUMO Mot1 rescue
COc1ccc(/C=N\NC(=O)C2CCCC2)cc1Br	-2	-21	1	29
CN(c1ccccc1C(=O)N1CCN(c2ccccc2)CC1)S(C)(=O)=O	14	87*	0	-7
C=CCn1c(SCC(=O)c2ccc(O)c(O)c2)nnc1-c1ccc(C)cc1	·	65	·	0
O=C(N/N=C/c1sc2ccccc2c1O)c1ccccc1	-81*	88*	5	-7
CCSc1nnc(-c2cc(Br)ccc2N=Cc2c(C)[nH]n(-c3ccccc3)c2=O)c(=O)[nH]1	4	11	0	-11
Cc1cccc(Oc2ccccc2NC(=O)C2=COCCO2)c1	·	24	·	8
COc1ccc(-[n+]2c(C)cc(/C=C3\Sc4ccccc4N3C)cc2C)cc1	-11	95*	0	8
CCN1/C(=C/c2ccc3cc(C)ccc3[n+]2CC)Sc2ccccc21	?	22	26*	481
COc1ccc(Br)cc1S(=O)(=O)N(CC(=O)N1CCN(C)CC1)c1ccccc1	1	-2	0	-7
CCSc1nnc(-c2ccccc2N=Cc2c(C)[nH]n(-c3ccccc3)c2=O)c(=O)[nH]1	13	95*	0	-5
COc1cnc(-c2ccccn2)nc1Oc1cccc(Cl)c1	41	95*	0	9
C=CCn1c(Sc2ncc([N+](=O)[O-])s2)n[nH]c1=O	?	54	-6	6
CCN1CCN(C(=O)C(Cc2ccccc2)NC(=O)c2ccc(Cl)c(S(=O)(=O)N(C)C)c2)CC1 (stereo unspecified)	·	-5	·	197
COc1ccc(C(CC(=O)c2ccc(C)cc2)Nc2ccc([N+](=O)[O-])cc2)cc1 (stereo unspecified)	9	-8	1	-2
CC(C)C[C@H](N)c1nnc(SCC(=O)Nc2ccc(Br)cc2)o1	2	99*	-1	-4
Cc1ccc(Nc2nnns2)cc1C	14	87*	0	·
O=C(C1CCCN(C2CC(=O)N(c3ccc(Cl)cc3)C2=O)C1)N1CCCC1 (stereo unspecified)	72	-5	0	266*
Cc1noc(C)c1NC(=O)Nc1ccc2c(c1)CC(=O)N([C@H](C)CO)C[C@@H](C)[C@H](CN(C)CC1CCCCC1)O2	·	0	·	17
COc1ccc(CCNC(=O)c2ccc3c(c2)N(Cc2ccc(F)cc2)CCS3)c(OC)c1	-9	0	0	-16
COc1ccc(CCNC(=O)c2c(O)c3ccccc3[nH]c2=O)cc1OC	9	-1	1	-13
Cc1cccc(Oc2ccc3c(c2)cc(C(=O)O)n3C)c1	-13	98*	0	0
N#C/C(=C\c1c(Oc2ccccc2F)nc2ccccn2c1=O)C(=O)NC1CCS(=O)(=O)C1 (stereo unspecified)	19	11	0	-27
COc1ccccc1C(=O)N/C(=C\c1cn(S(=O)(=O)N(C)C)c2ccccc12)C(=O)N1CCCCC1	-5	-3	-1	3
Cn1cc(/C=N/NC(=O)c2cc3cc(Br)ccc3o2)c2ccccc21	24	-8	1	7
Cc1cc(C)n(CC(=O)NNC(=O)c2ccc(S(C)(=O)=O)cc2)n1	·	-1	·	8
SMILES	AI-2 QS modul	ALR inh	HIF act	SUMO Mot1 rescue
Cn1cnc([N+](=O)[O-])c1Sc1ccc(Br)cc1	-16	98*	0	14
Cc1ccc2c(c1)c(/C=C/c1cc[n+](C)cc1)c(C)n2C	-3	85*	3	11
Nc1nc(OCC2CCCCC2)c2[nH]cnc2n1	13	97*	0	1
O=C(Nc1nc2c(s1)COc1ccccc1-2)c1cccs1	20	96*	1	31
S=c1nc(-c2cccc(Cl)c2)[nH][nH]1	14	92*	0	-27
Cc1ccc2[nH]c(C(=O)O)c(-c3ccccc3)c2c1	5	98*	0	-3
COc1ccccc1N1CCN(C(c2cccs2)C(C)NC(=O)c2cccnc2)CC1 (stereo unspecified)	-9	98*	0	1
COc1cc(CNc2cc(C)ccc2C)cc(OC)c1OC	-6	99*	0	-5
CCCc1nc(SCC(=O)c2ccc(OC)cc2)c2ccccc2n1	8	90*	1	0
Oc1ccc(-c2n[nH]c(=S)n2Cc2ccccc2)cc1	3	97*	0	4
COc1ccc(CNS(=O)(=O)c2cc3c4c(c2)C(C)C(=O)N4CCC3)cc1 (stereo unspecified)	4	-5	?	4
CC(=O)c1ccc(NS(=O)(=O)c2c(C)cc(C)cc2C)cc1	23	1	2	-5
CCn1cc(C(=O)NCC(OC)OC)c(=O)c2cc(S(=O)(=O)N3CCC(C)CC3)ccc21	3	-2	30*	7

Bioassay records: PubChem BioAssay, Broad Institute
